# In PubChem BioAssay (NCI):
# This is part of a sample that, as a whole, favours compounds with a hit. Of some 83,000 tested, about 20% had one in any assay.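 The test compound was applied at a single concentration to cells in 96-well plates for 48 hours, and percent growth was recorded.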 Values without a mark were called inactive. Calls of active or inactive are those of the source. How the source made its calls: active means growth percent below 10; inactive means the rest.
# Columns and labels:
# Assay in all cases: NCI-60 one-dose screen, 48 h (100 = growth as untreated, 0 = no growth, -100 = all killed)
# Conditions in all cases: 10 µM
# RPMI-8226 leukemia = tested on: RPMI-8226 leukemia
# OVCAR-8 ovarian = tested on: OVCAR-8 ovarian
# OVCAR-5 ovarian = tested on: OVCAR-5 ovarian
# OVCAR-4 ovarian = tested on: OVCAR-4 ovarian
# SK-OV-3 ovarian = tested on: SK-OV-3 ovarian
# IGROV1 ovarian = tested on: IGROV1 ovarian
# OVCAR-3 ovarian = tested on: OVCAR-3 ovarian
# HS 578T breast = tested on: HS 578T breast
# NCI/ADR-RES ovarian = tested on: NCI/ADR-RES ovarian
# T-47D breast = tested on: T-47D breast
# MDA-MB-435 melanoma = tested on: MDA-MB-435 melanoma
# SW-620 colon = tested on: SW-620 colon
# MCF7 breast = tested on: MCF7 breast
# HCT-116 colon = tested on: HCT-116 colon
# HCC-2998 colon = tested on: HCC-2998 colon
# KM12 colon = tested on: KM12 colon
# BT-549 breast = tested on: BT-549 breast
SMILES,growth (RPMI-8226 leukemia),growth (OVCAR-8 ovarian),growth (OVCAR-5 ovarian),growth (OVCAR-4 ovarian),growth (SK-OV-3 ovarian),growth (IGROV1 ovarian),growth (OVCAR-3 ovarian),growth (HS 578T breast),growth (NCI/ADR-RES ovarian),growth (T-47D breast),growth (MDA-MB-435 melanoma),growth (SW-620 colon),growth (MCF7 breast),growth (HCT-116 colon),growth (HCC-2998 colon),growth (KM12 colon),growth (BT-549 breast)
O=[N+]([O-])c1cccc(-c2ncc(-c3ccc(Cl)cc3Cl)[nH]2)c1,-8.35% (active),83.5%,117%,70%,115%,26.6%,59.8%,44.9%,97.2%,79%,76.5%,-88% (active),-8.38% (active),13.5%,58.1%,15.7%,–
CSc1nn(-c2ccccc2)c2ncnc(Oc3ccc(C)cc3)c12,92.4%,50.7%,92.5%,9.15% (active),75.2%,92.7%,98.1%,85.9%,93.4%,–,102%,103%,97.7%,85.3%,99.4%,–,98%
CCCCCCCCCCCCCCCCN(C(C)c1ccccc1)S(=O)(=O)c1ccc(OC)c(N)c1 (stereo not given),103%,104%,104%,92.1%,112%,129%,107%,126%,98.7%,113%,108%,99.7%,95.9%,101%,97.6%,100%,–
COc1ccc(-c2nc(-c3nc4cc(Cl)c(Cl)cc4[nH]3)c3ccccn23)cc1,49.9%,31.6%,91.6%,-34.2% (active),-25.1% (active),75.9%,39%,12.9%,51.4%,–,65.2%,79.6%,69.6%,24.8%,76.4%,–,71.9%
COc1ccccc1CNCCCN1C(=O)c2ccc3c4c(ccc(c24)C1=O)C(=O)N(CCCN)C3=O,-13.6% (active),-24.2% (active),-29.7% (active),-67.1% (active),27.3%,-52.7% (active),-27.8% (active),-13% (active),59.4%,–,-88.3% (active),-69.8% (active),-29.4% (active),-4.19% (active),-56.8% (active),4.38% (active),-43.4% (active)
N=C(N)c1ccc(-c2ccc(-c3ccco3)o2)cc1,25.3%,76.2%,79%,62.9%,94.9%,69.7%,88.2%,83.4%,93.1%,58.7%,55.4%,60.3%,–,42.5%,-28.3% (active),–,–
Oc1[nH]c2cc(Cl)ccc2c1/C=c1/ccc2c(c1)N=C(c1cc(F)cc(F)c1)N=2,-4.53% (active),30.5%,75.5%,48.8%,1.53% (active),43%,-50.4% (active),17.3%,2.67% (active),30.9%,-32.5% (active),24.8%,11%,18.8%,58%,13.1%,–
Cc1nc2ccccc2c(N)c1-c1cc(C)c2c(C)nc3ccccc3c2n1,-40.9% (active),-29.4% (active),32.4%,-64.1% (active),96.7%,-92% (active),-96.6% (active),-32.3% (active),43.8%,-20.4% (active),69.4%,-65.7% (active),–,-82.1% (active),-35% (active),-83.2% (active),–
O=C(CCCCC(=O)Nc1ccc2c(c1)/C(=C/c1ccc[nH]1)C(=O)N2)NO,96.3%,69.4%,100%,56.6%,73.6%,95.5%,36.9%,72.4%,93.8%,0.269% (active),74.8%,83.9%,61.9%,88.3%,101%,78%,–
CCCCCCCCCCCC[n+]1ccc(C(N)=O)cc1,-6.05% (active),16.1%,20.5%,48.8%,45.5%,-18.7% (active),23.2%,31.3%,103%,38.8%,33.6%,23.6%,40.2%,25.6%,25.8%,-47% (active),–
